# Bioassay records as filed in PubChem BioAssay.
# Neddyl block: inhibitors of human cullin neddylation; P61081+Q13564; TR-FRET cullin neddylation, biochemical; inhibition, % at 25 µM; 0.58% of 360,000 active; AID 651699; in the data active = inhibition above about 36%
# Target sequence (P61081 whole entry, looked up): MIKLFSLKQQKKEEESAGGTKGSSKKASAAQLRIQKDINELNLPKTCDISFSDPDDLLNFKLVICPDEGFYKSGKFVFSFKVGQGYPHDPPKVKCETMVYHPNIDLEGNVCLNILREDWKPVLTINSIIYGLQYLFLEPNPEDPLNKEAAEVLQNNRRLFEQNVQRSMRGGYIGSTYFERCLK
# Target sequence (Q13564 whole entry, looked up): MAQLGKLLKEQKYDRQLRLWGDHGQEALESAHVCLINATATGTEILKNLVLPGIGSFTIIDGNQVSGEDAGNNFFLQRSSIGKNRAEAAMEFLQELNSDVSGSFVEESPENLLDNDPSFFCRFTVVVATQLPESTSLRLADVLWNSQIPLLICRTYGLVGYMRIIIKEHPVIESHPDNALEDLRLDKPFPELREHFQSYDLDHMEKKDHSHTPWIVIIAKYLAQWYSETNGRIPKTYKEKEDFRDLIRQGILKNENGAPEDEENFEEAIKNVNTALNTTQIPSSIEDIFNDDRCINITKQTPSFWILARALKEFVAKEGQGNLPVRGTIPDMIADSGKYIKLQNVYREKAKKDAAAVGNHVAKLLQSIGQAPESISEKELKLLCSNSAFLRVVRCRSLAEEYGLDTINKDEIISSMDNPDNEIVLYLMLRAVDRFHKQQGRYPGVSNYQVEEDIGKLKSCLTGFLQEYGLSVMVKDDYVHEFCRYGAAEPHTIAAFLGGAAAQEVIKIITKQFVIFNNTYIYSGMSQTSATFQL
# Vif inh: blocks HIV Vif function; 0.35% of 340,000 active; inhibition, % at 7.49 µM; HEK293T cells, Vif self-association by quenched fluorescence, imaging, 24 h; in the data active = inhibition above about 50%, passing the limit was not always enough
# INS-1E GSIS act: GLuc luminescence reporter in INS-1E cells, primary screen for activators of glucose-dependent secretion of insulin; INS-1E GLuc reporter insulin secretion, 2-3 h; 0.61% of 370,000 active; activation, % at 16.6 µM;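 active = lowest replicate activation of at least 40%, so every replicate reaches that level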;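 note: 0% = median of neutral control wells and 100% = median of IBMX positive control wells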
# dFosB activator: enhances mouse delta FosB homodimer DNA binding; P13346; purified delta FosB, TAMRA-CDK5 oligo fluorescence polarization; percent of positive-control signal above neutral wells; activation, % at 25 µM; 0.99% of 340,000 active;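 active = mean activation above about 17%, with every replicate also reaching it, limit read from the data, passing the limit was not always enough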
# Bfl-1 A1 inh: inhibitors of the anti-apoptotic protein A1, read as caspase activation. MEF A1-2A-BIM cells, Caspase-Glo 3/7 luminescence, 3 h; percent of clofoctol response, vehicle zero. caspase activation, % (no concentration beside the values). 0.066% of 330,000 active. AID 2462;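 active = over half of replicate activation scores above 10%, or exactly half above 10 with the replicate mean above 10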
# * hit, by the source's call; i = inactive; nt = not tested or not shown; ! = not confirmed by another sample. This is a sample that favours compounds with a hit; in the whole collection about 1.9% have one here.
SMILES,Neddyl block,Vif inh,INS-1E GSIS act,dFosB activator,Bfl-1 A1 inh
C[C@H]1CN(C)C(=O)Cc2cc(N(C)C)ccc2O[C@@H]1CN(C)S(C)(=O)=O,nt,nt,15,nt,nt
C=CCOc1ccc(-c2nc3c(c(=O)[nH]c(=O)n3CCCC)n2C)cc1Br,16,-16,51*,14,0
CCCC(=O)Nc1ccc(N2CCN(S(C)(=O)=O)CC2)cc1,0,2,53*,1,1
O=S(=O)(c1cccs1)N1CN(Cc2cccs2)c2nc3ccccc3nc21,41*,-4,nt,2,0
CCn1nc(C)c(NC(=O)c2cnn3c(C(F)F)cc(-c4ccccc4)nc23)c1C,-27,2,55*,-11,0
Cc1cc(C)cc(NC(=O)Cc2ccc(-n3cccc3)cc2)c1,-2,6,54*,-11,0
Cc1cc(NS(=O)(=O)c2ccc(NC(=O)/C=C/c3ccc(Br)cc3)cc2)no1,-16,-3,12,-10,0
Cc1cc(C)n(CC(O)Cn2c3ccc(Br)cc3c3cc(Br)ccc32)c(=O)n1 (stereo unspecified),-17,-11,nt,20*,0
COc1cccc2sc3ccc(NCCC4CCCN4C)cc3c(=O)c12 (stereo unspecified),-37,-1,nt,4,1
CC[C@H]1C/C=C\C[C@@H](c2ccc(OC)cc2OC)NC(=O)[C@H](C)CC(=O)N1,nt,nt,-4,nt,nt
CCN=C1S/C(=C\c2ccc(Sc3ccc(Cl)cc3)o2)C(=O)N1CC,39*,30,nt,-9,0
O=S(=O)(N[C@@H]1CC[C@@H](CCn2cc(-c3cccnc3)nn2)O[C@H]1CO)c1ccc(Cl)cc1,nt,nt,-9,nt,nt
O=C(N[C@@H]1CC[C@@H](CCNC(=O)C2CC2)O[C@@H]1CO)c1ccccn1,nt,nt,4,nt,nt
COCC(=O)N1CC(=O)N2[C@H](CO)[C@H](c3ccc(C#CC4CC4)cc3)[C@H]2C1,nt,nt,6,nt,nt
Cc1ccc(/C=C/C(=O)c2ccc([N+](=O)[O-])o2)cc1,nt,nt,-24,nt,7.9*
CCN1CCN(CCNC(=O)c2ccc3c(c2)N(Cc2ccc(F)cc2)C(=O)/C(=C/c2ccccc2)S3)CC1,7,nt,102*,-422,2
C[n+]1c2cc(N)ccc2cc2ccc(N)cc21,-326,i,-18,33*!,nt
COC(=O)C1SCC2C(=O)N(Cc3ccc(F)cc3)CC(=O)N21 (stereo unspecified),1,-10,14,-6,0
CN[C@H]1C[C@@H](c2ccccc2)N(C(C)=O)C[C@H]1CO,1,5,42*,nt,nt
CO[C@@H]1CN(C)C(=O)c2cc(NS(=O)(=O)CC(F)(F)F)ccc2OC[C@@H](C)N(C(=O)c2ccc3c(c2)OCO3)C[C@H]1C,nt,nt,-3,nt,nt
CC(C)NC(=O)N1CC2(C1)[C@@H](c1ccccc1)[C@@H](CO)N2C(=O)C1CCC1,nt,nt,-17,nt,nt
O=c1cc(-c2ccncc2)oc2c1ccc1ccccc12,nt,-10,47*,-12,0
C#CCOCCOCCOCCNc1nc(N2CCN(C(=O)[C@H]([C@@H](C)CC)n3cc([C@@H](N)CO)nn3)CC2)nc(N2CCN(C(=O)[C@H](Cc3ccc(O)cc3)n3cc([C@@H](N)C(C)CC)nn3)CC2)n1 (stereo partly specified),-21,nt,nt,-8,1
CCc1ccc(-c2ccc3nnc(SC)n3n2)cc1,35,9,-1,-44,1
C[n+]1c(-c2ccccc2)cc2c(=Cc3ccccc3)c3ccccc3n21,nt,-16,33,-1,nt
SMILES,Neddyl block,Vif inh,INS-1E GSIS act,dFosB activator,Bfl-1 A1 inh
CN(C)CCCN(C(=O)c1ccc(S(=O)(=O)N2CCc3ccccc3C2)cc1)c1nc2ccc(F)cc2s1,2,10,-7,69*,30*
Cc1ccc(S(=O)(=O)Nc2ccc3c(c2)C(=O)N([C@H](C)CO)C[C@@H](C)[C@@H](CN(C)S(=O)(=O)c2ccc(Cl)cc2)O3)cc1,nt,nt,6,nt,nt
O=C(CCCN1C(=O)/C(=C\c2cccs2)SC1=S)Nc1cc([N+](=O)[O-])ccc1O,-52,-19,12,26*,0
Nc1nc(SCc2nc3scc(-c4ccccc4)c3c(=O)[nH]2)n[nH]1,-2,nt,55*,-9,0
CO[C@@H]1CN(C)C(=O)c2cc(NS(C)(=O)=O)ccc2OC[C@H](C)N(C(=O)NC(C)C)C[C@H]1C,nt,nt,6,nt,nt
CCCn1c(=O)[nH]c(=O)c2c1nc(-c1ccc(C#N)cc1)n2CCOC,nt,-2,15,-3,1
COc1ccc(OC)c2c1C(=O)C(Cl)=C(Cl)C2=O,22,-1,58*,-7,-3
C/C=C/c1ccc([C@H]2[C@@H](CO)N[C@@H]2CN(CC(C)C)C(=O)c2ccccn2)cc1,nt,nt,9,nt,nt
CCN(CC)S(=O)(=O)c1ccc(N2CCOCC2)c(NC(=O)c2nn(C(C)C)c(=O)c3ccccc23)c1,7,nt,-1,nt,nt
C[C@H]1CN([C@@H](C)CO)C(=O)c2ccccc2-c2ccccc2CO[C@H]1CN(C)C(=O)Nc1ccccc1C(F)(F)F,nt,nt,2,nt,nt
COc1cccc(-c2ccc(C3[C@@H]4CN(Cc5cccc(F)c5)C[C@H]3N4)cc2)c1 (stereo partly specified),nt,nt,755*!,nt,nt
CC(C)N1CCc2c(sc(NC(=O)c3cc4cc([N+](=O)[O-])ccc4s3)c2C(N)=O)C1,-35,80*,11,48*,nt
c1ccc(-c2csc3nnc(SCc4ccc5c(c4)OCO5)n23)cc1,-1,2,29,-4,0
Cc1ccc(C)c(N(CC(=O)NC2CCCCC2)C(=O)c2snc(C(N)=O)c2N)c1,nt,0,-30,-10,0
C=Cc1ncc(OC)c2c1[nH]c1ccccc12,58*,15,nt,-6,0
COc1ccc(C(=O)Nc2ccc3c(c2)C(=O)N(C)C[C@@H](OC)[C@@H](C)CN(C)[C@@H](C)CO3)cc1,nt,nt,10,nt,nt
O=C(C[C@@H]1C[C@H]2c3cc(NC(=O)Nc4ccc(F)cc4)ccc3O[C@H]2[C@@H](CO)O1)NC1CCCC1,nt,nt,6,nt,nt
Cc1ccccc1CSCc1ccc(C(=O)NCCCN2CCOCC2)o1,-3,-8,46*,-7,1
CC(=O)N(C)C[C@H]1Oc2ccc(NC(=O)NC(C)C)cc2CC(=O)N(C)C[C@H]1C,nt,nt,6,nt,nt
NC(c1csc(Nc2ccc(C(=O)c3ccccc3)cc2)n1)C1CCCCC1 (stereo unspecified),nt,65*,-24,nt,nt
C[C@@H]1CCCCO[C@@H](CN(C)S(=O)(=O)c2cn(C)cn2)[C@H](C)CN([C@H](C)CO)C(=O)c2cc(NC(=O)Cc3ccccc3)ccc2O1,nt,nt,2,nt,nt
O=C(CN(C(=O)Cn1nnc(-c2ccc(F)cc2)n1)C1CCCC1)NC1CCCC1,-5,67*,-8,-9,0
NC(=O)c1ncn([C@@H]2O[C@H](C(=O)N[C@H](Cc3ccccc3)C(=O)O)[C@@H](O)[C@H]2O)n1,nt,nt,44*,nt,nt
O=C(/C=C/c1ccccc1)CCN1CCOCC1,-8,13,52*,-9,nt
c1ccc(CN2CCN(c3nc(NCc4ccco4)c4ccccc4n3)CC2)cc1,33,-6,-21,28*,-1
CC1(C)CC(=O)c2cc(OCC(=O)N3CCN(c4ccccc4F)CC3)ccc2O1,52*,0,-38,-13,0
